Screening data as filed in PubChem BioAssay.
L3MBTL1 inh = inhibitors of human L3MBTL1; AID 485360; Q9Y468; 230,000 compounds, 0.66% hits; Potency, µM (top dose mostly 57.1 µM), usual class: inhibitors; AlphaScreen L3MBTL1–H3K9me1 peptide binding; also: nearly all actives have a fitted effect of over 60% in size
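Read-out is AlphaScreen signal from streptavidin donor and nickel chelate acceptor beads (10 ug/mL final each) bridging L3MBTL1 (50 nM) and biotinylated K9-monomethylated H3(1-15) peptide (75 nM), after 30 min compound exposure at room temperature.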
HP1b binding inh = HP1-beta chromodomain-methylated histone interaction inhibition. P83916. AlphaScreen HP1-beta / biotin-H3K9me3 peptide binding. Potency, µM (highest dose often 114 µM), hits mostly inhibitors. 390,000 compounds, 0.56% hits. AID 540317; also: nearly all actives have a fitted effect of over 70% in size
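HP1-beta protein (50 nM final) preincubated 30 min at room temperature with biotinylated H3(1-18)K9me3 peptide (50 nM) in PBS pH 7.4, 0.01% Tween-20, then compound added for 30 min. AlphaScreen streptavidin donor/nickel chelate acceptor beads (10 ug/mL final), 30 min dark, luminescence read.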
JMJD2A Tudor = blocks the human JMJD2A Tudor domain; O75164; AlphaScreen JMJD2A-Tudor / H3K4me3 peptide binding; Potency, µM (titrated, usually from 114 µM), actives largely listed as inhibitors; 390,000 compounds, 4.4% hits; also: nearly all actives have a fitted effect of over 50% in size
G9a block = blocks human histone lysine methyltransferase G9a; Potency, µM (titrated, usually from 102 µM), actives largely listed as inhibitors; G9a H3K9 monomethylation, AlphaScreen, 2 h; Q96KQ7; 350,000 compounds, 8.8% hits; also: nearly all actives have a fitted effect of over 75% in size
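Readings reflect AlphaScreen signal from monomethyl-H3K9 antibody detection. HMT at 20 nM; substrate b-H3K9 500 nM; cofactor SAM 20 uM; 2 h RT reaction; compounds tested as titrations in qHTS with 15 min preincubation.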
BAZ2B inh = blocks human BAZ2B. AlphaScreen BAZ2B-H3K14Ac peptide displacement. 360,000 compounds, 4.4% hits. Q9UIF8. AID 504333. Potency, µM (titrated, usually from 114 µM), most hits filed as inhibitors; also: nearly all actives have a fitted effect of over 60% in size
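AlphaScreen luminescence quantifies BAZ2B engagement of H3K14Ac peptide; the protein and biotinylated peptide are both at 50 nM final, buffer PBS pH 7.4 with 0.01% Tween-20, all steps at room temperature.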
Sfp PPTase inh = Sfp phosphopantetheinyl transferase inhibition. Q9F4F7. Biochemical Sfp PPTase activity, qHTS. Potency, µM, most hits filed as inhibitors. 310,000 compounds, 3.5% hits;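 also: the enzyme is Sfp with the accession as filed and its product quenches rhodamine fluorescence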
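Reaction rates are the 30-min fluorescence difference (ex 525, em 598 nm) in wells containing 15 nM Sfp, 5 uM rhodamine-CoA and 12.5 uM BHQ-2-YbbR at pH 7.6 with 10 mM MgCl2.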
Of the large screens only hits and unclear results are named; the others gave an inactive call. The list is not random: actives were taken first. Their share in the collection is about 12%. Calls follow the shape of the dose curve; as a rule, active = well fitted curve in the direction sought with a large enough effect; inconclusive = small, poorly fitted or top-dose-only effect, or another doubt; inactive = no such curve, though single readings can be large; an effect the other way counts as inactive or inconclusive.

COc1ccc(N(C)S(=O)(=O)c2ccc(C)cc2)c([N+](=O)[O-])c1	G9a block inconclusive
Cc1c(NC(=O)C(C)OC(=O)c2cc(-c3cccc4ccccc34)nc3ccccc23)c(=O)n(-c2ccccc2)n1C (stereo not drawn)	G9a block 11µM
CCOc1ccc(C(=O)NCc2nc3cccnc3n2Cc2cccc(OC)c2)cc1	none (no result: L3MBTL1 inh, Sfp PPTase inh)
CCn1c2ccc(C)cc2c2n[nH]c(=S)nc21	G9a block 7.1µM
CCSc1nnc(NC(=O)CSc2nccn2-c2cc(C)cc(C)c2)s1	G9a block inconclusive, BAZ2B inh inconclusive
CC1(C)CC(=O)C(Sc2ccccc2)=C(O)C1	G9a block 45µM
COc1ccc(C(=O)Nc2nnc(S(=O)(=O)N3CCN(c4ccc(C)cc4)CC3)s2)cc1	none (no result: L3MBTL1 inh, Sfp PPTase inh)
Cc1nn(C(C)C(=O)NC2C(=O)N3C(C(=O)O)=C(CSc4nnnn4C)CSC23)cc1Cl (stereo not drawn)	G9a block inconclusive, BAZ2B inh inconclusive, Sfp PPTase inh 79µM (no result: L3MBTL1 inh)
Cc1cccc(-n2cc[nH]c2=S)c1	JMJD2A Tudor 5.6µM, G9a block 2.8µM, Sfp PPTase inh 56µM
Cc1c(NC(=O)C(C)OC(=O)/C=C/c2ccco2)c(=O)n(-c2ccccc2)n1C (stereo not drawn)	HP1b binding inh 45µM, JMJD2A Tudor 20µM, G9a block inconclusive, BAZ2B inh 50µM
CCOc1ccc2nc(SCC(=O)N(CC(C)C)c3c(N)n(Cc4ccccc4)c(=O)[nH]c3=O)[nH]c2c1	G9a block 50.1µM (no result: Sfp PPTase inh)
Cc1cc(C)nc(N2N=C(C(C)(C)C)CC2=O)n1	JMJD2A Tudor inconclusive, G9a block 3.5µM (no result: L3MBTL1 inh)
COc1cccc(-c2nc(SCC(=O)NCc3ccco3)c3c(=O)n(C)c(=O)n(C)c3n2)c1	none (no result: L3MBTL1 inh, Sfp PPTase inh)
CC(=O)C1=C(c2ccccc2)NC(=O)NC1c1ccc(O)c(O)c1 (stereo not drawn)	L3MBTL1 inh inconclusive, JMJD2A Tudor 12.6µM, BAZ2B inh inconclusive, Sfp PPTase inh 44.7µM (no result: G9a block)
CCOC(=O)N1CCN(C(=S)NC(=O)c2ccc(F)c(F)c2)CC1	G9a block 45µM
COc1ccc(/C=N/Nc2ncccc2[N+](=O)[O-])c(OC)c1	HP1b binding inh inconclusive, JMJD2A Tudor 50.1µM, G9a block 28.2µM, BAZ2B inh 39.8µM (no result: L3MBTL1 inh)
Cc1nc2ccccc2c(=O)n1NC(=O)c1ccc([N+](=O)[O-])cc1	JMJD2A Tudor 8.9µM (no result: L3MBTL1 inh, BAZ2B inh)
Oc1ccc(-c2cnns2)c(O)c1	HP1b binding inh inconclusive, JMJD2A Tudor 0.79µM, G9a block 7.1µM, Sfp PPTase inh 56µM
Nc1cc(C(F)(F)F)ccc1Nc1ccccc1	L3MBTL1 inh inconclusive, BAZ2B inh 50.1µM
O=[N+]([O-])c1cc(Br)c2nsnc2c1N1CCOCC1	L3MBTL1 inh inconclusive, HP1b binding inh 20µM, JMJD2A Tudor 39.8µM, BAZ2B inh 31.6µM (no result: G9a block)
Cn1cnc(S(=O)(=O)Nc2cc(-c3ccc(Cl)cc3)nn2C)c1	G9a block 50µM
O=C1N(Cc2cccnc2)C[C@@H]2C[C@@H](c3cccc(OCc4ccccc4)c3)N3CCC[C@@]123	none (no result: G9a block)
COc1ccccc1CCn1c(=O)c(-c2ccc(F)c(F)c2)nc2cncnc21	none (no result: L3MBTL1 inh, HP1b binding inh, JMJD2A Tudor, BAZ2B inh)
CSc1ccc(S(=O)(=O)N2CCN(Cc3ccc4c(c3)OCO4)CC2)cc1	G9a block 79.4µM
CCOc1ccccc1CNC(=O)c1ccc(N2Cc3ccccc3Oc3ncccc32)s1	none (no result: L3MBTL1 inh, Sfp PPTase inh)
COc1ccc(C2NC(=O)NC(C)=C2[N+](=O)[O-])cc1OC (stereo not drawn)	none
COc1ccc(-n2nc3c(c2NC(=O)COc2cccc(OC)c2)CS(=O)(=O)C3)cc1	JMJD2A Tudor inconclusive, G9a block 17.8µM, BAZ2B inh inconclusive, Sfp PPTase inh 50.1µM (no result: L3MBTL1 inh)
COc1ccc(CNC(=O)CCn2c(=O)c3cccn3c3ccc(F)cc32)cc1OC	none (no result: L3MBTL1 inh, Sfp PPTase inh)
COc1cccc(OC)c1OCCCCN1CCC(Cc2ccccc2)CC1	HP1b binding inh inconclusive, JMJD2A Tudor 3.2µM, G9a block 13µM, BAZ2B inh 28µM
COc1ccc2[nH]c(=O)c(CN(Cc3cccnc3)Cc3nnnn3CC3CCCO3)cc2c1 (stereo not drawn)	Sfp PPTase inh 79µM (no result: L3MBTL1 inh, G9a block)
COc1cccc(/C(C#N)=C/c2c(-c3ccc(Cl)cc3)nc3c(C)cccn23)c1	HP1b binding inh inconclusive, JMJD2A Tudor inconclusive, G9a block 10µM, BAZ2B inh inconclusive
C[C@H](N)C(=O)NCC(=O)N[C@H]1CSSC[C@@H](C(=O)O)NC(=O)[C@H](CO)NC(=O)[C@H]([C@@H](C)O)NC(=O)[C@H](Cc2ccccc2)NC(=O)[C@H]([C@@H](C)O)NC(=O)[C@H](CCCCN)NC(=O)[C@@H](Cc2c[nH]c3ccccc23)NC(=O)[C@H](Cc2ccccc2)NC(=O)[C@H](Cc2ccccc2)NC(=O)[C@H](CC(N)=O)NC(=O)[C@H](CCCCN)NC1=O	none (no result: L3MBTL1 inh, HP1b binding inh, JMJD2A Tudor, G9a block, BAZ2B inh)
O=C(Nc1nnc(SCc2ccccc2)s1)C1=COCCO1	none (no result: Sfp PPTase inh)
CC1CCCN(CCCOc2ccc(Br)cc2Cl)C1 (stereo not drawn)	HP1b binding inh inconclusive, JMJD2A Tudor 1.1µM, G9a block 20µM, BAZ2B inh inconclusive
